# In PubChem BioAssay (NCATS):
# Inconclusive results are not listed. Entries that show only a call come without a potency. Calls of active or inactive are those of the source. Calls follow the shape of the dose curve; as a rule, active = well fitted inhibition curve with a large enough effect; inconclusive = small, poorly fitted or top-dose-only effect; inactive = flat fitted curve, though single readings scatter.
# What was measured:
# Assay in all cases: qHTS profiling for inhibitors of Plasmodium falciparum proliferation (AID 504749); also: nearly all actives have a fitted effect of over 60% in size
# Conditions in all cases: P. falciparum in erythrocytes, SYBR Green DNA, 72 h; series mostly up to 28.7 µM
# CP286 = system: CP286
# In short: (§1)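 In a 72 h erythrocytic culture (37 C, humidified, 5% CO2) at 2.5% hematocrit and 0.3% starting parasitemia, compounds were tested; SYBR Green I in detergent lysis buffer stained parasite DNA overnight.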
# CP291 = system: CP291
# In short: as §1
# CP297 = system: CP297
# In short: as §1
# CP305 = system: CP305
# In short: as §1
# CP315 = system: CP315
# In short: as §1
# CP325 = system: CP325
# In short: as §1
# CP329 = system: CP329
# In short: as §1
# CP335 = system: CP335
# In short: as §1
# DFO2036 = system: DFO2036
# In short: as §1
# DIV14 = system: DIV14
# In short: as §1
# DIV17 = system: DIV17
# In short: as §1
# DIV30 = system: DIV30
# In short: as §1
# Dd2 = system: Dd2
# In short: as §1
# ECU = system: ECU
# In short: as §1
# FAB9 = system: FAB9
# In short: as §1
# GB4 = system: GB4
# In short: as §1
# HB3 = system: HB3
# In short: as §1
# ICS = system: ICS
# In short: as §1
# JCK = system: JCK
# In short: as §1
# N140 = system: N140
# In short: as §1
# Potency is read from the fitted curve at half-maximal effect.
SMILES,Potency (CP286),Potency (CP291),Potency (CP297),Potency (CP305),Potency (CP315),Potency (CP325),Potency (CP329),Potency (CP335),Potency (DFO2036),Potency (DIV14),Potency (DIV17),Potency (DIV30),Potency (Dd2),Potency (ECU),Potency (FAB9),Potency (GB4),Potency (HB3),Potency (ICS),Potency (JCK),Potency (N140)
O=C(O)P(=O)(O)O,inactive,inactive,inactive,inactive,inactive,inactive,inactive,inactive,inactive,inactive,inactive,inactive,inactive,inactive,inactive,inactive,inactive,inactive,inactive,inactive
C[C@@H](O)[C@H]1C(=O)N2C(C(=O)O)=C(S[C@@H]3CN[C@H](CNS(N)(=O)=O)C3)[C@H](C)[C@H]12,inactive,inactive,inactive,inactive,inactive,inactive,inactive,inactive,inactive,inactive,inactive,inactive,inactive,inactive,inactive,inactive,inactive,inactive,inactive,inactive
CC(=O)Nc1ccc(OCC(O)CNC(C)C)cc1 (stereo not given),inactive,inactive,inactive,inactive,inactive,inactive,inactive,inactive,inactive,inactive,inactive,inactive,inactive,inactive,inactive,inactive,inactive,inactive,inactive,inactive
COc1cc(C(=O)N2CCCCCCC2)cc(OC)c1OC,inactive,inactive,inactive,inactive,inactive,inactive,inactive,inactive,inactive,inactive,inactive,inactive,inactive,inactive,inactive,inactive,inactive,inactive,inactive,inactive
CC(=O)OC[C@H]1O[C@@H](n2ncc(=O)[nH]c2=O)[C@H](OC(C)=O)[C@@H]1OC(C)=O,inactive,inactive,inactive,inactive,inactive,inactive,inactive,inactive,inactive,inactive,inactive,inactive,inactive,inactive,inactive,inactive,inactive,inactive,inactive,inactive
CC(=O)Nc1ccc(CC(=O)O)cc1,inactive,inactive,inactive,inactive,inactive,inactive,inactive,inactive,inactive,inactive,inactive,inactive,inactive,inactive,inactive,inactive,inactive,inactive,inactive,inactive
O=C(NCCc1c[nH]c2ccccc12)c1cccnc1,inactive,inactive,inactive,inactive,inactive,inactive,inactive,inactive,inactive,inactive,inactive,inactive,inactive,inactive,inactive,inactive,inactive,inactive,inactive,inactive
COc1cc(C)nc(-n2nc(C)cc2OC)n1,inactive,inactive,inactive,inactive,inactive,inactive,inactive,inactive,inactive,inactive,inactive,inactive,inactive,inactive,inactive,inactive,inactive,inactive,inactive,inactive
CCCCCCCCCCCCCC[N+](C)(C)Cc1ccccc1,3.16 µM (active),4.78 µM (active),5.36 µM (active),5.36 µM (active),10.7 µM (active),5.36 µM (active),4.78 µM (active),4.78 µM (active),7.94 µM (active),4.78 µM (active),4.78 µM (active),6.75 µM (active),10 µM (active),7.08 µM (active),5.62 µM (active),4.26 µM (active),8.91 µM (active),2.51 µM (active),11.2 µM (active),8.91 µM (active)
Cc1cccc(C)c1NC(=O)CN1CCCC1,inactive,inactive,inactive,inactive,inactive,inactive,inactive,inactive,inactive,inactive,inactive,inactive,inactive,inactive,inactive,inactive,inactive,inactive,inactive,inactive
Nc1ccc(C(=O)NCC(=O)O)cc1,inactive,inactive,inactive,inactive,inactive,inactive,inactive,inactive,inactive,inactive,inactive,inactive,inactive,inactive,inactive,inactive,inactive,inactive,inactive,inactive
CCOC(=O)[C@H](CCc1ccccc1)N[C@@H](C)C(=O)N1[C@H](C(=O)O)C[C@H]2CCCC[C@@H]21,inactive,inactive,inactive,inactive,inactive,inactive,inactive,inactive,inactive,inactive,inactive,inactive,inactive,inactive,inactive,inactive,inactive,inactive,inactive,inactive
NS(=O)(=O)Cc1noc2ccccc12,inactive,inactive,inactive,inactive,inactive,inactive,inactive,inactive,inactive,inactive,inactive,inactive,inactive,inactive,inactive,inactive,inactive,inactive,inactive,inactive
N=C(N)N1CCc2ccccc2C1,inactive,inactive,inactive,inactive,inactive,inactive,inactive,inactive,inactive,inactive,inactive,inactive,inactive,inactive,inactive,inactive,inactive,inactive,inactive,inactive
CCCCCCCCOc1ccc(C(=O)c2ccccc2)c(O)c1,inactive,inactive,inactive,inactive,inactive,inactive,inactive,inactive,inactive,inactive,inactive,inactive,inactive,inactive,inactive,inactive,inactive,inactive,inactive,inactive
CCCCNC(=O)NS(=O)(=O)c1ccc(N)cc1,inactive,inactive,inactive,inactive,inactive,inactive,inactive,inactive,inactive,inactive,inactive,inactive,inactive,inactive,inactive,inactive,inactive,inactive,inactive,inactive
Cc1nc(-c2ccc(Cl)cc2)oc1COC(C)(C)C(=O)O,inactive,inactive,inactive,inactive,inactive,inactive,inactive,inactive,inactive,inactive,inactive,inactive,inactive,inactive,inactive,inactive,inactive,inactive,inactive,inactive
CCOC(=O)c1c(N)sc2c1CCN(Cc1ccccc1)C2,5.62 µM (active),8.49 µM (active),7.57 µM (active),6.01 µM (active),6.75 µM (active),4.78 µM (active),4.78 µM (active),4.26 µM (active),7.08 µM (active),2.69 µM (active),7.57 µM (active),13.5 µM (active),7.94 µM (active),7.08 µM (active),4.47 µM (active),4.26 µM (active),3.55 µM (active),5.01 µM (active),11.2 µM (active),12.6 µM (active)
O=c1[nH]c(=O)n([C@H]2C[C@H](O)[C@@H](CO)O2)cc1F,inactive,inactive,inactive,inactive,inactive,inactive,inactive,inactive,inactive,inactive,inactive,inactive,inactive,inactive,inactive,inactive,inactive,inactive,inactive,inactive
CC(=O)NO,inactive,inactive,inactive,inactive,inactive,inactive,inactive,inactive,inactive,inactive,inactive,inactive,inactive,inactive,inactive,inactive,inactive,inactive,inactive,inactive
NS(=O)(=O)c1cc(C(=O)O)cc(N2CCCC2)c1Oc1ccccc1,inactive,inactive,inactive,inactive,inactive,inactive,inactive,inactive,inactive,inactive,inactive,inactive,inactive,inactive,inactive,inactive,inactive,inactive,inactive,inactive
CCOC(=O)c1ccc(N)cc1,inactive,inactive,inactive,inactive,inactive,inactive,inactive,inactive,inactive,inactive,inactive,inactive,inactive,inactive,inactive,inactive,inactive,inactive,inactive,inactive
Nc1nc(N)c(-c2ccccc2)s1,inactive,inactive,inactive,inactive,inactive,inactive,inactive,inactive,inactive,inactive,inactive,inactive,inactive,inactive,inactive,inactive,inactive,inactive,inactive,inactive
CCOC(=O)C(C#N)=C(c1ccccc1)c1ccccc1,inactive,inactive,inactive,inactive,inactive,inactive,inactive,inactive,inactive,inactive,inactive,inactive,inactive,inactive,inactive,inactive,inactive,inactive,inactive,inactive
OCc1ccccn1,inactive,inactive,inactive,inactive,inactive,inactive,inactive,inactive,inactive,inactive,inactive,inactive,inactive,inactive,inactive,inactive,inactive,inactive,inactive,inactive
Cc1c[nH]c2ccccc12,inactive,inactive,inactive,inactive,inactive,inactive,inactive,inactive,inactive,inactive,inactive,inactive,inactive,inactive,inactive,inactive,inactive,inactive,inactive,inactive
CC(=O)Oc1ccc(C)cc1,inactive,inactive,inactive,inactive,inactive,inactive,inactive,inactive,inactive,inactive,inactive,inactive,inactive,inactive,inactive,inactive,inactive,inactive,inactive,inactive
Cc1c(-c2ccccc2)oc2c(C(=O)OCCN3CCCCC3)cccc2c1=O,inactive,inactive,inactive,inactive,inactive,inactive,inactive,inactive,inactive,inactive,inactive,inactive,inactive,inactive,inactive,inactive,inactive,inactive,inactive,inactive
